# Compound activity (PubChem BioAssay)
# KAT2A inh: inhibitors of human GCN5L2 histone acetyltransferase; GCN5L2 HAT assay, ThioGlo1 CoA-SH fluorescence; Potency, µM (top dose mostly 58.9 µM), for the others: at the top dose activity change, negative = inhibition, usual class: inhibitors; 0.21% of 390,000 active
#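 Enzyme at 20nM final was mixed with library compounds for 15 min at room temperature. Peptide H3(1-25) at 75uM, acetyl-CoA at 70uM and ThioGlo1 at 50uM were then added. Plates were read immediately and after 20 min (Ex340nm/Em540nm).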
# TDP1 inh: TDP1 (human) enzyme inhibition; recombinant TDP1, AlphaScreen DNA substrate cleavage; AID 485290; Potency, µM (doses to about 130 µM), for the others: at the highest dose activity change, negative = inhibition, actives largely listed as inhibitors; Q9NUW8; 0.28% of 350,000 active; also: nearly all actives have a fitted effect of over 40% in size
#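 Recombinant E. coli-expressed Tdp1 (1 nM) preincubated with compound 15 min at RT, then 5'-biotin/3'-phosphotyrosine-FITC DNA substrate (15 nM) added for 5 min. AlphaScreen beads (10 ug/ml) added, 10 min RT; tyrosine-FITC cleavage read as signal loss.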
# VDR inh: vitamin D3 receptor (human) inhibition | P11473 | VDR-SRC2-3 peptide fluorescence polarization, 2 h | Potency, µM, for the others: max response, negative = inhibition, usual class: inhibitors | 0.93% of 400,000 active | AID 504847
#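 Fluorescence polarization assay measuring small-molecule disruption of VDR binding to the coregulator peptide SRC2-3. Compounds were pin-transferred (23 nl) into the reagent mix and incubated 2 h at room temperature before reading.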
# DT40 TDP1 no CPT: qHTS for Inhibitors of human tyrosyl-DNA phosphodiesterase 1 (TDP1): qHTS in cells in absence of CPT. DT40 Tdp1-/- hTDP1 cells, no CPT, ATP luminescence, 48 h. Potency, µM (series often up to 46.2 µM), without a hit: at the top dose activity change, negative = growth inhibition, actives largely listed as inhibitors. 15% of 420,000 active. AID 686978, 2013; also: nearly all actives have a fitted effect of over 55% in size
#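 Growth kinetics read by CellTiter-Glo luminescence after ≥48 hr at 37 °C. Cells: DT40 Tdp1-/- stably carrying human TDP1, 400 per well, compound exposure in the absence of CPT (DMSO vehicle).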
# DT40 TDP1 CPT: growth inhibition of DT40 Tdp1-/-;hTDP1 cells with camptothecin (screen for TDP1 inhibitors) | chicken DT40 Tdp1-/-;hTDP1 cells + 20 nM CPT, ATP luminescence, 48 h | Potency, µM (titrated, usually from 46.2 µM), for inactives: at the top dose activity change, negative = growth inhibition, usual class: inhibitors | 12% of 420,000 active | AID 686979; also: nearly all actives have a fitted effect of over 55% in size
#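 Cell growth measured by CellTiter-Glo luminescence after a minimum 48 h, 37 C compound exposure with 20 nM CPT in Tdp1-knockout DT40 cells stably expressing hTDP1, seeded 400/well; qHTS titration format.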
# PLK1 PBD block: PLK1 (human) polo-box domain binding inhibition | 2.8% of 360,000 active | AID 720504 | P53350 | Plk1 PBD binding of FITC phosphopeptide, fluorescence polarization | Potency, µM, for the others: max response, negative = inhibition, hits mostly inhibitors; also: series mostly up to about 57 µM; nearly all actives have a fitted effect of over 65% in size
# An asterisk follows results filed as active; u = inconclusive; x = not tested or not shown; [ ] = dose if it differs, or a comment. Shown are actives, neighbours in structure and some others; about 18% of the full set was active somewhere. Calls follow the shape of the dose curve; as a rule, active = well fitted curve in the direction sought with a large enough effect; inconclusive = small, poorly fitted or top-dose-only effect, or another doubt; inactive = no such curve, though single readings can be large; an effect the other way counts as inactive or inconclusive. % is scaled to controls: 0 for no effect and ±100 for the full control effect; potency is read from the fitted curve at half-maximal effect.
SMILES,KAT2A inh,TDP1 inh,VDR inh,DT40 TDP1 no CPT,DT40 TDP1 CPT,PLK1 PBD block
CN(CC(=O)NCc1ccco1)S(=O)(=O)c1ccc(F)cc1,-8%,0%,-2%,5%,-1%,-4%
CO[C@]1(C)C[C@H]2O[C@]1(C)n1c3ccccc3c3c4c(c5c6ccccc6n2c5c31)C(=O)N(C)C4,36%,5%,7%,x,x,x
O=c1[nH][nH]c2c1[C@H](c1ccc(Cl)cc1)O[C@H](C1CC1)C2,x,x,x,-26%,u,12µM*
CCC1=C2CC[C@H]3C(=O)N(C)C(=O)[C@H]3[C@H]2[C@@]2(Cc3ccccc3)C(=NCC3CC3)OC(=O)N2C1=O,x,7%,x,x,x,x
CC(=O)O[C@@]1(C(C)=O)CCC2C3C=C(C)C4=CC(=O)CCC4(C)C3CCC21C (stereo partly specified),-9%,9%[56.1 µM],u,-15%,-6%,x
CCOC(=O)CSC1=NC(=O)/C(=C/c2ccc(Br)cc2)S1,-9%,8%,u,4.1µM*,2.6µM*,0.84µM*
CC(C)c1ccc(NC2CCCN(C(=O)c3n[nH]c4c3CCC4)C2)cc1 (stereo unspecified),-2%,5%,12%,u,18µM*,-1%
CCOC(=O)c1c(NC(=O)C2CCCN(S(=O)(=O)c3ccccc3)C2)sc2c1CCCC2 (stereo unspecified),-7%,5%,-5%,9.2µM*,8.2µM*,-11%
CC(NC(=O)c1ccc(Br)s1)c1ccncc1 (stereo unspecified),-3%,-2%,-8%,-22%,-1%,0%
Cc1cccc(N2CCN(C(=O)c3cn(C)c(=O)c4c3c3ccccc3n4C)CC2)c1C,-8%,2%,15%,22µM*,22µM*,-8%
COc1ccc2[nH]cc(CCNc3ncncc3-c3ccccc3Cl)c2c1,-19%,x,-15%,u,23µM*,x
O=C(NN1CCN(Cc2ccccc2Cl)CC1)c1ccc(Br)cc1,5%,3%,-1%,u,-10%,-9%
CCCC[C@H](NC(=O)[C@H](CC(C)C)NC(=O)[C@@H](Cc1c[nH]c2ccccc12)NC(=O)[C@H](Cc1ccccc1)NC(=O)[C@@H](Cc1c[nH]c2ccccc12)NC(=O)[C@H](CC(N)=O)NC(=O)[C@@H](Cc1c(Cl)cccc1Cl)NC(=O)[C@@H]1CCCN1C(=O)[C@H](Cc1ccccn1)NC(=O)[C@@H]1CCCN1C(=O)[C@H](N)CCCCNC(=O)c1cccnc1)C(N)=O,12%,15%,6%,x,x,x
C=CCNC(=O)Cn1nnc(-c2ccc(-c3ccc(OC)cc3)cc2)n1,-4%,x,0%,1%,0%,-9%
Cc1ccc(NC(=O)C2(c3ccccc3)CC2(Cl)Cl)cc1C (stereo unspecified),-27%,-8%,-26%,16µM*,u,-14%
O=Cc1ccc(-c2cccc(C(=O)O)c2)o1,0%,45µM*,-20%,-13%,6%,-22%
COC(=O)C1=C(CCc2ccccc2)NC(=O)NC1c1ccc(Br)cc1 (stereo unspecified),-8%,x,-3%,-25%,u,-26%
Cc1c(CC(=O)N[C@@H](C)C(=O)O)c(=O)oc2cc3c(cc12)CCC(C)(C)O3,-6%,x,-10%,-23%,11%,-15%
COc1ccccc1CN1CCCC2(CCN(C(=O)c3cccn3C)CC2)C1,9%,x,1%,-14%,3%,x
CCN1C(=O)C(O)(CC(=O)/C=C/C=C/c2ccccc2)c2ccccc21 (stereo unspecified),-6%,6%,-12%,u,23µM*,-4%
Clc1ccc(CCNc2ncnc3nc[nH]c23)cc1,-6%,7%,-8%,7.3µM*,12µM*,-5%
Cc1ccccc1S(=O)(=O)Cc1ccc(C(=O)N2CCN(c3cccc(Cl)c3)CC2)o1,-10%,1%,-11%,4.6µM*,4.1µM*,x
Cc1cc(Cn2cnc3c2C[C@@H](C(=O)O)N(C(=O)C(c2ccccc2)c2ccccc2)C3)ccc1N(C)C,-10%,17%,-15%,2%,-86%,x
COC(=O)c1ccccc1COc1cccn2c(N(C)C(=O)CCC3CCCC3)c(C)nc12,x,x,x,u,u,-13%
